Measurements reported in the OligoGym collection.
Further: reference of the scale not given here.

What follows are sequences tested against UBA3 (assay: pooled miR-30 sensor sort-seq; sequence = guide strand). Settings: shRNA.
TTCTTGTCCATCAACAAGCCCC showed a sensor-assay potency score (higher = more potent) of -0.667.
For TTAAAATCTTGAATCTTGTTGA, the sensor-assay potency score (higher = more potent) was 0.888.
TAGAACTTTACATGTATCTAAC gave a sensor-assay potency score (higher = more potent) of -0.95.
Sequence TATATTGTGATGCTCTCTCTAG has a sensor-assay potency score (higher = more potent) of -0.466.
TTGTCGATAGAAAGTGTCGTTA gave a sensor-assay potency score (higher = more potent) of -0.471.
For TAGATAATCCAAAACCTCCTGT, the sensor-assay potency score (higher = more potent) was 0.333.
Sequence TTACATACTCAATACAGTGTTC has a sensor-assay potency score (higher = more potent) of -0.397.

The sequences below were run against UBE2F in the same assay as above. Settings: shRNA.
Work on TTCAAGTTCTGCAACCTCTTTA yielded a sensor-assay potency score (higher = more potent) of 0.721.
Work on TTTAACAAGCAATTTGTCTCTC yielded a sensor-assay potency score (higher = more potent) of 0.519.
Work on TTTGAGACCATCGTCACGCTTC yielded a sensor-assay potency score (higher = more potent) of 0.155.
ACAAACTGTAACACAGTCCATG gave a sensor-assay potency score (higher = more potent) of -1.41.
TTTATTCCGGAAGTCCTCCTTG gave a sensor-assay potency score (higher = more potent) of -0.121.
Work on TAGTCATCCACTTTATTCCGGA yielded a sensor-assay potency score (higher = more potent) of -0.0909.
TTCTCCATCTACAATGAGCAGT gave a sensor-assay potency score (higher = more potent) of -0.914.
For TTTGTCTCTCACAGAAACCCTC, the sensor-assay potency score (higher = more potent) was -0.658.
In the case of TAGCTGAAAACAATGAAGCTTG, the sensor-assay potency score (higher = more potent) is reported as -0.377.
For TTAACAAGCAATTTGTCTCTCA, the sensor-assay potency score (higher = more potent) was -0.236.
Sequence TTCTGCAGCTTCAATATTCAGT has a sensor-assay potency score (higher = more potent) of -0.23.
With AACTGTAACACAGTCCATGGGC the sensor-assay potency score (higher = more potent) was -0.0499.

What follows are sequences tested against UBTD2 in the same assay as above. Settings: shRNA.
TGGAATACTGTGTCTGTGCTGC gave a sensor-assay potency score (higher = more potent) of -0.0459.
With TACAACATAGTCCTTTGGGATC the sensor-assay potency score (higher = more potent) was -1.63.
TATGTTTGCACCATCAATGATT gave a sensor-assay potency score (higher = more potent) of -0.561.
With TATGTCGCTCTTTTCCTCTATC the sensor-assay potency score (higher = more potent) was -0.749.
Sequence TACACTGGAAGCTGATATCTGT has a sensor-assay potency score (higher = more potent) of 0.00464.
AACCTGTACAACATAGTCCTTT showed a sensor-assay potency score (higher = more potent) of 0.105.
TGTGCTGCGAACCACAAGCTTG was tested, and the sensor-assay potency score (higher = more potent) was -1.41.
AAAACCACCGCTGACTACCTGG gave a sensor-assay potency score (higher = more potent) of -0.559.
For TTCATAGGGAATTTAGAGCAGT, the sensor-assay potency score (higher = more potent) was -0.206.
TCTTGCTGCGTAGTTGTCCATC showed a sensor-assay potency score (higher = more potent) of -1.04.
With TAACCTGTACAACATAGTCCTT the sensor-assay potency score (higher = more potent) was -0.877.
Sequence TCGAACTTCATTTTGTCAGTGA has a sensor-assay potency score (higher = more potent) of 0.607.

These sequences were tested against UBXN2A in the same assay as above. Settings: shRNA.
ATAACTTCTGAAATCGTCGTTG showed a sensor-assay potency score (higher = more potent) of 0.446.
TTAATATATCTTGATAACTGGT showed a sensor-assay potency score (higher = more potent) of -0.45.
Sequence TATATTTACATCTACCTGTTTC has a sensor-assay potency score (higher = more potent) of -0.892.
TTGATTGTTGATTATTACCAAG was tested, and the sensor-assay potency score (higher = more potent) was -1.29.
TAACTTCTGAAATCGTCGTTGA gave a sensor-assay potency score (higher = more potent) of 0.784.
Work on TTAAATTTCTGGACAATCCTTT yielded a sensor-assay potency score (higher = more potent) of 0.433.
In the case of TTTTATATTTACATCTACCTGT, the sensor-assay potency score (higher = more potent) is reported as 0.256.
For TAATATATCTTGATAACTGGTA, the sensor-assay potency score (higher = more potent) was 0.173.
In the case of TTCTTTATCAAAAATTCCCTGT, the sensor-assay potency score (higher = more potent) is reported as -0.0297.
